Only a selection was taken, and hits are over-represented in it overall. The true hit rate is not given.
Test system: T1, Caupolican (Caup) homeodomain DNA-binding domain
T1 sequence: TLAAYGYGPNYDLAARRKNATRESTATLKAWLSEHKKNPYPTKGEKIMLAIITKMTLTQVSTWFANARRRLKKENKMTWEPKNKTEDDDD
Test: PBM E-score (8-mer, recovered from the published 9-mer minima) (E-score (dimensionless, -0.5 to 0.5)); Drosophila protein; higher = stronger relative binding preference, active = 0.31 or more
Description: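 Protein binding microarray (PBM): in vitro transcribed/translated Caupolican (Caup) homeodomain DNA-binding domain (residues 214-303) applied at 100 nM to a universal 8-mer PBM array (Agilent AMADID 015681). The 8-mer enrichment score (E-score, range -0.5 to 0.5) was computed, and each 9-mer score is the minimum E-score of its two constituent 8-mers. The E-score is the same for a 9-mer and its reverse complement; 0.31 is the stated binding threshold.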

PBM E-score, inactive:
CCTACATA 0.153
TACAACGA 0.267
ATCCTTCG -0.116
AAACGTTG -0.0301
CCAATCAA 0.0187
CTGGTAAG -0.00689
ATCTACAC 0.227
AACCAGGA 0.0369
GTGTTAAC 0.259
AGGTTACA 0.191
GGTACATA 0.282
ATATAGCC 0.0657
CATCATGA 0.11
AATGTTGA 0.17
CGGTAGGA -0.0619
ACATATCG 0.238
GACAAAAA 0.0647
CCTACCGA -0.0361
CGTTAACA 0.164
AACAAAAA 0.141
ATAGTCGG -0.0656
CTGACATC 0.28
CATACCGC -0.0667
CCATGTAG 0.268
TGACACAA 0.259
ATTGTATA 0.259
GAGCCTCA -0.214
CCGAGGGC -0.267
GCATGAAC 0.104
CCTGTTCG 0.0935
CGGGACAA 0.0647
ACTTGTTG 0.29
ATTTTACA 0.305
AGTGTAAA 0.13
AGGTAGAA 0.0148
GTCAATCA 0.0914
AAAGCCGA -0.139
GCCACGTA -0.0264
CGAACCAC -0.0921
CGTTTCCC -0.165
GTTTTTGA 0.084
ACTTGAAC 0.132
CCAGAGAG -0.172
ACAAGAAT 0.307
TAACAGCA 0.145
ACCTCAAA -0.032
GATATGAC 0.0792
ACAAATCC 0.179
CATGGCCC -0.169
ATCGACGG -0.105
CACACTGC -0.0174
GATATACA 0.263
AGTTGGAG -0.129
AACAAAGA 0.0783
CCCGTTAC 0.0202
AGGAACAC 0.193
CTCTGTTA 0.107
CAAACACA 0.265
AGACAACT 0.191
GACAAAAC 0.137
ACACCTCT 0.111
AAAGGATA 0.105
ATGCGAAC 0.0459
CGAACACG 0.258
GCACCGCA -0.175
CTGACATA 0.22
CTATATTA 0.168
CTCGCGTA -0.0439
CGATGTAA 0.276
AACAAGGA 0.302
CGGTGTCA 0.193
ACTCAAGA -0.0159
ACCCCTCA -0.091
ATTCTCCG -0.0182
CGAATCTC 0.0162
ATATGTCG 0.302
ACTTGTCG 0.266
GAATCGGA -0.0551
AAAATTAA 0.0601
GGATAACA 0.238
GCTACACA 0.185
AATGTTCA 0.244
GCCGGGGA -0.241
AGTTACAG 0.189
GCAAGTCC -0.0418
ATGTACCC 0.263
CTAGGACA 0.241
GCTTACAC 0.169
CGCGCTAG -0.142
GTTACAAC 0.303
AGAGTCCC -0.228
CGCCCCCA -0.285
CAAACTGC -0.0256
GCACAAGA 0.0557
GCAAGTTA 0.0766
GTGGCGAA -0.0979
AAAACAAT 0.177
ACGACATC 0.26
GAGTTTAC -0.00241
CGTTTTCC 0.0392
AAGCGGAT -0.113
ACACGACC 0.215
CCCCTGAG -0.149
AACATCAG 0.231
GTCAACGA 0.118
ATGACAGC 0.202
GATGCCAA -0.0306
ATGTATAG 0.276
GAATCCCC -0.127
CTTGTTTA 0.254
ACTACACT 0.242
CTGTCAAC 0.186
CTGCTAGC -0.102
ACAGATAT 0.159
CAGTTTCG -0.0432
CGTCGACA 0.116
GCACACAA 0.0665
ATCGTACC -0.0488
ACTGTTAA 0.0659
CGTACACC 0.205
AAGATGGC -0.0976
GGCATGGA -0.0635
AGTGTACC 0.207
AAACAATG 0.256
CCAAGTAC 0.0484
ATCTTCGG 0.00377
AGCCCATG 0.00842
ACATATAC 0.291
CACAAACC -0.0236
ATAAAGGC -0.111
ACACCGTC 0.0118
AGCGTTCG -0.141
ACCTCGCC -0.212
TGCGCTAA 0.0295
ATCTACAT 0.29
GGTACAAA 0.256
CATTTTGA 0.0478
GCATACAA 0.247
AACAACCC 0.247
AGTCCATG 0.0703
TAATGTCA 0.258
GCATGGTA 0.166
ATTGCGGC -0.0444
AACCTATT 0.0185
AATTAGAG 0.00042
TTATACAA 0.28
GTTACAGA 0.172
CTGTTAAA 0.108
CTGAGCGC -0.211
GTGTTGCA 0.184
CTGTGTCA 0.142
AACTAACT -0.00416
CACCCGAA -0.0428
GGCTTAGA -0.112
CTTACACA 0.201
TCCGAGGA -0.0519
GCAACTAC 0.0804
ATATTACG 0.16
CGACGGAC 0.00364
CATGACAG 0.151
AATATACT 0.155
GTTACGGA 0.0254
TCACAAGA 0.131
AGTGACGC -0.155
CGCCTAAA -0.117
AACACGAG 0.266
CAGGTACA 0.298
CCTAAAAC -0.07
ATCGTGTG 0.149
CGGTCTTA -0.00157
GCTGGTAC 0.0272
CGTTTTAC 0.0444
CCTTTGTA 0.138
GACAAAGA 0.13
CTCACAAG 0.0655
CGGTTACA 0.183
CCAGTAAC -0.0237
AGATGCAC -0.00186
AGTGTAGA 0.162
ATTACTCA 0.112
GCGTACAA 0.256
AAACATCG 0.217
ACATACGT 0.206
AGGACCTG -0.102
ATCCAGAC -0.00977

PBM E-score, active:
ACAAGATA 0.342
AATACATA 0.362
AACCATGT 0.347
CACGTGTA 0.329
TGACAACA 0.377
CGTACAAC 0.31
AACTTGTA 0.364
ACTTGTCA ≥ 0.378
GTAGTACA 0.346
CATGTTTC 0.355
TGACATAA 0.311
GTTGTTTA 0.343
GTTGTATA 0.347
ATAACAAG ≥ 0.373
ATATGTAC 0.387
CTTGTTCC ≥ 0.337
ATGTACAC 0.441
ACTACAAG ≥ 0.378
ACACGTCA 0.325
AGCTTGTA 0.368
AGACAACA 0.349
AAGAACAT 0.357
AATTTACA 0.328
ATGTTGTA 0.431
ACCGTGTC 0.312
ATACATGG 0.422
GACATGGA 0.345
AACATATG ≥ 0.356
TCGTGTCA 0.328
ACATGACA ≥ 0.43
AACATAAT ≥ 0.327
ATGTTACC 0.331
ATGTATTG 0.344
AAACACGA ≥ 0.351
GTGTGTCA ≥ 0.312
AAACATAA 0.321
ATGTTGTC 0.424
CATGTAGA 0.391
GCATGTAA 0.409
AACATACA 0.361
AACGTGTA 0.371
GATATGTA 0.321
AATACATG 0.424
